Gli-Sufu block: antagonists of Gli-Sufu signaling | Sufu-KO-LIGHT fibroblasts, Gli luciferase reporter luminescence | inhibition, % at 5 µM | 340,000 tested, 0.74% active;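 active = inhibition above about 55%, limit read from the data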;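 note: 0% = DMSO-treated cells and 100% = wells with medium but no cells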
CSC inhib: cancer stem cell inhibition. cancer stem cell-like cells viability, luminescence. inhibition, % at 7.5 µM. 300,000 tested, 1.1% active; in the data active = inhibition above about 75%; inconclusive = no clear call, values can overlap the other calls; tested in HMLE shEcad cells
Mdm2 MdmX PPI: human Mdm2/MdmX binding inhibition | SaOS-2 split-luciferase Mdm2/MdmX complementation, luminescence | AID 485346 | inhibition, % at 8 µM | 330,000 tested, 3% active | O15151+Q00987;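 active = inhibition of at least 50% at 8 µM in the primary screen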
Target sequence (O15151 whole entry, looked up): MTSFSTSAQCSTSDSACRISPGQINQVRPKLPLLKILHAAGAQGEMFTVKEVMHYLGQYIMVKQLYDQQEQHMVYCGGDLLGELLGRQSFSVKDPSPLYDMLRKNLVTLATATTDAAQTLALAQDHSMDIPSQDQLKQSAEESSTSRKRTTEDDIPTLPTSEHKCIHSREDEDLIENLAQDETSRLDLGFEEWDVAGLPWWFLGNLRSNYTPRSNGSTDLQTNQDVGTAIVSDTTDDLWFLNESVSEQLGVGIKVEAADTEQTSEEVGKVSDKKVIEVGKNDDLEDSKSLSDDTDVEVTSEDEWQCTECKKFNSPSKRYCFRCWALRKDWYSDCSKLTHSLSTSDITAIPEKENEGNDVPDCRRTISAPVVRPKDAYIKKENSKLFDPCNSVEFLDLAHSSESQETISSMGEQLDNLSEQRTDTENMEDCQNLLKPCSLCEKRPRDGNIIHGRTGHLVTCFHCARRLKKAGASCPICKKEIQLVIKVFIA
Target sequence (Q00987 whole entry, looked up): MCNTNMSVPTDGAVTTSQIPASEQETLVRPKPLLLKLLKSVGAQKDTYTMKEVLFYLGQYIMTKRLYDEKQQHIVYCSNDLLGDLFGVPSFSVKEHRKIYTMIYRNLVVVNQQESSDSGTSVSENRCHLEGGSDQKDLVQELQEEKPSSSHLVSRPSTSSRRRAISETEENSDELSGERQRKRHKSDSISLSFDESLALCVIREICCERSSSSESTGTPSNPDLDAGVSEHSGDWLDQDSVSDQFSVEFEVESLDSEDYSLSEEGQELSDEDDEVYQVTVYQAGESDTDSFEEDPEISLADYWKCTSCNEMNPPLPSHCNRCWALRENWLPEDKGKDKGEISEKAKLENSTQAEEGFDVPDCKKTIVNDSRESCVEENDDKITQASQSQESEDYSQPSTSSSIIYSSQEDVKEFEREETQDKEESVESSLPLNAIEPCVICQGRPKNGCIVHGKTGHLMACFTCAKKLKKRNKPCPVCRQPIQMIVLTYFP
aSyn UTR inh: 5' untranslated region of α-synuclein, MLPCN primary screen. alpha-synuclein 5'UTR reporter, inhibitor activity. inhibition, % (tested at 7.5 µM). 300,000 tested, 0.82% active; in the data active = inhibition above about 60%; inconclusive = no clear call, values can overlap the other calls;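 note: H4 neuroglioblastoma cells stably carrying SNCA 5'UTR luciferase fusion; 0% = DMSO wells and 100% = positive control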
697 NFkB inh: lowers PMA/ionomycin-induced NF-kB signal in 697 B cells; 697 B-cell NF-kB luciferase reporter, 16 h; inhibition, % at 4 µM; 330,000 tested, 0.33% active; in the data active = inhibition above about 35%
Jurkat NFkB inh: lowers PMA/ionomycin-induced NF-kB signal in Jurkat cells. PMA/ionomycin-induced NF-kB luciferase reporter, luminescence. inhibition, % at 4 µM. 330,000 tested, 0.53% active. AID 435003; in the data active = inhibition above about 50%
Mdm2 MdmX conf: confirmation of human Mdm2/MdmX interaction inhibitors. Mdm2-MdmX binding, luminescent assay. AID 489028. inhibition, % at 8 µM. 10,000 tested, 55% active. shares compounds with Mdm2 MdmX PPI; in the data active = inhibition above about 40%
FLuc counter: inhibits full-length luciferase, flagging false Mdm2/MdmX hits. shares compounds with Mdm2 MdmX PPI. SaOS-2 full-length luciferase counterscreen, luminescence. inhibition, % at 8 µM. 6,200 tested, 77% active. AID 504607;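 active = mean inhibition at 8 µM reaching about 37%, which flags the compound as non-specific, limit read from the data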;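 note: p53-null SaOS-2 cells with luciferase driven by a doxycycline-inducible promoter; compound on cells about two nights before reading with doxycycline added after day one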
* = called active by the depositor; ? = inconclusive; . = not tested or not shown. The list is not random: actives were taken first. Their share in the collection is about 4.5%.

SMILES	Gli-Sufu block	CSC inhib	Mdm2 MdmX PPI	aSyn UTR inh	697 NFkB inh	Jurkat NFkB inh	Mdm2 MdmX conf	others
COc1ccccc1OCC(=O)NNC(=O)c1ccc2c(=O)n3c(nc2c1)CCC3	-3.1	5.2	-3.4	1.4	7.2	-3.5	.
Cc1cc(N2CCOCC2)ccc1/C=C1\NC(=O)N(Cc2ccccc2F)C1=O	15.0	10.8	71.1*	0.7	-1.1	12.5	10.0
Cc1nc2c3cc(F)ccc3n(Cc3ccccc3F)c2s1	-9.9	55.0	59.4*	32.8	-6.8	14.9	45.4*	FLuc counter=78.5*
COc1ccccc1/C=C(\NC(=O)c1ccc(OC)c(OC)c1)C(=O)Nc1cc([N+](=O)[O-])ccc1C	4.3	16.7	58.9*	18.8	-7.9	-15.6	7.7
COc1cc(OC)c2c(-c3cccc(-c4ccc(NC(C)=O)cc4)c3)cc(=O)oc2c1	36.8	.	60.2*	.	-23.3	.	63.2*	FLuc counter=79.4*
O=C(CCS(=O)(=O)c1ccc(Br)cc1)NC1CCCCCC1	1.1	16.0	-9.3	8.1	-0.9	1.0	.
Cc1cccc(/C=C/c2onc(C)c2[N+](=O)[O-])n1	-3.1	51.5	100.0*	1.4	-5.1	4.1	71.3*	FLuc counter=22.3
Cc1cccc(CNc2ncnc3ccc(-c4ccc5c(c4)OCCO5)cc23)c1	-3.2	12.5	66.2*	.	-27.8	-1.9	33.0
Cc1sc(NC(=O)c2ccccc2)c(C(c2ccc(Cl)cc2)N2CCN(CCO)CC2)c1C (centres undefined)	12.7	26.6	54.5*	-26.7	10.7	7.7	36.9	FLuc counter=84.1*
COc1ccccc1N1CCN(Cc2ccc(O)c3ncccc23)CC1	76.4*	.	76.7*	76.6*	-2.8	31.0	67.2*	FLuc counter=21.1
COCCn1c(-c2ccc(-c3ccccc3Cl)o2)nc2c1c(=O)[nH]c(=O)n2CC(C)C	5.2	-2.2	59.4*	25.8	9.1	-16.4	-0.9
CCOc1ccc2c(c1)C(=O)C(=O)N2CC1COc2ccccc2O1 (centres undefined)	-2.2	19.0	68.8*	-11.3	-1.5	17.4	30.2
Cc1ccc(S(=O)(=O)CCC(=O)OCc2nnc(-c3ccccc3)o2)cc1	-1.9	-8.2	17.5	.	2.9	-3.4	.
COc1cc2c(=O)n(CCC(=O)NCC3CCCO3)c(=O)n(CC(=O)Nc3ccc(F)cc3)c2cc1OC (centres undefined)	13.0	-7.6	10.9	9.0	14.5	4.5	.
O=C(/C=C\Nc1ccccn1)c1ccccc1	-72.0	-11.9	-41.6	48.8	-249.2	-105.6	.
O=C(N/N=C/c1c(O)ccc2ccccc12)c1[nH]ncc1Br	66.7*	107.6*	64.6*	106.0*	-41.4	48.5	75.7*	FLuc counter=40.5*
O=Cc1c[nH]c2cccc(OCc3ccccc3)c12	-34.7	.	57.4*	.	-21.0	-20.4	53.0*	FLuc counter=63.9*
O=C(CCl)Nc1cccc(S(=O)(=O)NC2=NCCCCC2)c1	17.1	60.8	62.3*	.	-12.1	8.7	69.5*	FLuc counter=35.8
CS(=O)(=O)c1cccc(S(=O)(=O)N2CCCCCC2)c1	5.7	-5.3	6.8	-29.7	12.6	17.1	.
CCOc1ccc(C(=O)O/N=C(\N)c2ccc([N+](=O)[O-])cc2)cc1OCC	1.1	.	59.8*	4.3	-29.9	13.5	52.3*	FLuc counter=125.5*
CC(C)[C@H](CO)N(Cc1cccc(F)c1)c1nc(Nc2cccc(Cl)c2)c2ncn(C(C)C)c2n1	8.7	70.6	54.9*	21.6	-7.3	-23.3	4.8
Cc1cc(Cl)c(S(=O)(=O)N2CCN(c3ccccn3)CC2)cc1OCC(=O)NC1CCCCC1	17.7	7.5	31.4	23.6	-23.8	2.8	.
COc1ccc(N2CC(C(=O)Nc3ccc(S(=O)(=O)N4CCCC4)cc3)CC2=O)cc1 (centres undefined)	-7.3	6.5	0.5	36.4	6.0	-11.3	.
O=C(NNC(=O)c1ccc(Cl)cc1Cl)Nc1ccccc1	-13.5	-13.7	-5.5	-23.1	-19.5	0.8	.
COC(=O)/C=C/c1c(C)nc(NCc2ccccc2)nc1Cl	25.4	-13.0	7.1	-17.9	17.1	1.2	.
SMILES	Gli-Sufu block	CSC inhib	Mdm2 MdmX PPI	aSyn UTR inh	697 NFkB inh	Jurkat NFkB inh	Mdm2 MdmX conf	others
CC(=O)NCCCc1nc2ccccc2n1Cc1c(F)cccc1Cl	14.4	12.0	18.6	-3.0	2.3	-6.1	.
O=C(Cc1ccc(Cl)cc1)Nc1cccc(S(=O)(=O)N2CCCCC2)c1	5.0	-9.8	19.1	.	-11.1	-11.6	.
CCOc1ccc(-c2nnn(CC#N)n2)cc1OC	-22.2	-10.3	-4.3	22.4	23.9	14.8	.
COc1ccccc1Cn1c(C)nc2ccccc21	-13.2	-13.1	9.4	25.4	3.9	6.7	.
CC1=NN(C(N)=S)C(=O)C1N=Nc1ccc(F)cc1 (centres undefined)	-33.6	.	-22.5	-88.9	-116.3	-25.6	.
S=C(NCc1ccc(Cl)cc1)Nc1ccccc1Cl	-3.5	-6.0	-8.9	14.1	-1.5	1.3	.
Cc1ccc(OC(=O)c2oc3ccc(F)cc3c2C)c(C)c1	-10.6	-1.8	51.6*	-112.0	6.7	45.6	-25.2
COc1ccc(CNC(=O)C2Cc3cc(S(=O)(=O)N4CCCC4)ccc3N2C(C)=O)c(OC)c1 (centres undefined)	-12.3	-8.1	11.4	17.9	-9.1	-2.1	.
N#C/C(=C\C=C\c1ccccc1[N+](=O)[O-])c1nc(-c2ccc3c(c2)OCO3)cs1	11.8	-1.2	63.3*	-22.1	12.3	1.7	6.5
Cc1cc(Br)ccc1OCCn1ccnc1	-7.8	-6.3	18.2	-8.1	5.6	6.9	.
COC(=O)N1C(=O)[C@](c2ccccc2)(C2CCCCC2)N1C(=O)OC	6.8	15.8	46.2	11.5	-1.9	10.3	.
NC(=O)c1ccccc1N/C=C/C(=O)c1cccs1	13.8	6.6	-160.4	-47.8	-127.5	-81.7	.
COCc1nc2ccccc2n1CCc1ccccc1	-1.8	-8.6	-14.2	5.3	-32.7	-17.8	.
COC(=O)c1ccccc1NC(=O)c1nc(S(=O)(=O)Cc2ccccc2)ncc1Cl	-0.2	99.8*	98.3*	34.0	-238.1	12.1	90.8*	FLuc counter=67.0*
CCOC(=O)c1ccc(NC(=S)N2CCSC2c2c(F)cc(F)cc2F)cc1 (centres undefined)	4.9	24.2	32.0	4.0	11.3	3.3	.
CCOc1cc(CNc2ccccc2)cc(Br)c1OCC(=O)NC(C)(C)C	-3.8	34.7	28.1	?	-8.7	-12.2	.

Screening results (PubChem)
